Measured values from PubChem BioAssay (Tox21).
Inconclusive results are not listed. The source made the active and inactive calls. Unless noted, calls come from the whole dose curve; as a rule, active = well fitted curve in the direction sought with a large enough effect in the repeat runs; inconclusive = weak or mixed curves; inactive = no such curve, though single readings can be large; an effect the other way counts as inactive or inconclusive.

How the values were obtained:
[1] = qHTS assay to identify small molecule agonists of the peroxisome proliferator-activated receptor delta (PPARd) signaling pathway - cell viability counter screen (AID 743211); note: nearly all actives have a fitted effect of over 55% in size
In short: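 PPARd-bla HEK293H cells (3000/well) were pre-incubated 5 h at 37 C, then exposed to compound for 17 h at 37 C. After 2 h with LiveBLAzer substrate, CellTiter-Glo was added to the same wells; luminescence read after 30 min at room temperature.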

[2] = target: Peroxisome proliferator-activated receptor delta (Homo sapiens) (UniProt Q03181); experiment: qHTS assay to identify small molecule agonists of the peroxisome proliferator-activated receptor delta (PPARd) signaling pathway (AID 743212; calls by dose curve)
Sequence of Peroxisome proliferator-activated receptor delta (Homo sapiens) (Q03181 whole entry, looked up): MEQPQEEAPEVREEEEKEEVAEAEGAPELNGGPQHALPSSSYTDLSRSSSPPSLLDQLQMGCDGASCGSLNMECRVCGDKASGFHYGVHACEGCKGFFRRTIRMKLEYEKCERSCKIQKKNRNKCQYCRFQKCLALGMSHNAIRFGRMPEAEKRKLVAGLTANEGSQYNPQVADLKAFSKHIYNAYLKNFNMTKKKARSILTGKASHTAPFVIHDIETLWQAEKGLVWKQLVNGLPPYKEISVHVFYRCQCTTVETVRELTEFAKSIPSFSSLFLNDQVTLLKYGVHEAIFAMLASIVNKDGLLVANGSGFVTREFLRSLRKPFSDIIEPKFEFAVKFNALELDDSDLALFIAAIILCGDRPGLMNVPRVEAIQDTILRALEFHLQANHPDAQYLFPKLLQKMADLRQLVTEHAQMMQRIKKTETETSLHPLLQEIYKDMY
In short: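 Read-out: beta-lactamase FRET fluorescence after 2 h room-temperature incubation with LiveBLAzer B/G substrate. Cells were HEK293H carrying a UAS-bla reporter for PPARd, treated at 37 C with DMSO-dissolved compounds.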

[3] = target: Bile acid receptor (Homo sapiens) (UniProt Q96RI1); experiment: qHTS assay to identify small molecule agonists of the farnesoid-X-receptor (FXR) signaling pathway (AID 743220; active = well fitted activation curve with a large enough effect in the signal ratio in the repeat runs, not every such curve was filed as active; the % refers to the signal ratio)
Sequence of Bile acid receptor (Homo sapiens) (Q96RI1 whole entry, looked up): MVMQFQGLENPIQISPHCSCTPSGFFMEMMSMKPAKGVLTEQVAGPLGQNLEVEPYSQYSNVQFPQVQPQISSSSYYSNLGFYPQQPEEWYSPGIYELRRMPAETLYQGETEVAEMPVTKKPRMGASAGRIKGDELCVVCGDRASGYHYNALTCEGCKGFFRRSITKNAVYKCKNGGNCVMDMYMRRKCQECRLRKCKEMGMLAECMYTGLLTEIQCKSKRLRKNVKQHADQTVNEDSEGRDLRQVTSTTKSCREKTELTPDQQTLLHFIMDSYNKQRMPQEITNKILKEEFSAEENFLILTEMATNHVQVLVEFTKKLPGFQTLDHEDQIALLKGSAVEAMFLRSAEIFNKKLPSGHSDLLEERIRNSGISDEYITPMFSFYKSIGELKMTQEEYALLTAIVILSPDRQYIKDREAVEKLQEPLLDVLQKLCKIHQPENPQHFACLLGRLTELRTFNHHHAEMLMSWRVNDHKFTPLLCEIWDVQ
In short: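 FXR-UAS-bla HEK 293T cells carrying a UAS-driven beta-lactamase reporter were plated for 5 h at 37C/5% CO2, then exposed to DMSO-dissolved Tox21 10K compounds for 16 h at 37C. A LiveBLAzer B/G FRET substrate was loaded for 2 h at room temperature before fluorescence reading.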

[4] = qHTS assay to identify small molecule antagonists of the farnesoid-X-receptor (FXR) signaling pathway - cell viability counter screen (AID 743221; active = well fitted cell-killing curve with a large enough effect in the repeat runs, not every such curve was filed as active; note: nearly all actives have a fitted effect of over 50% in size)
In short: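 GeneBLAzer FXR-UAS-bla HEK 293T cells, compound plus chenodeoxycholic acid (50 uM final), 16 h at 37 C. CellTiter-Glo added to the same wells after the beta-lactamase read; luminescence read after 30 min at room temperature as viability.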

[5] = qHTS assay to identify small molecule antagonists of the vitamin D receptor (VDR) signaling pathway - cell viability counter screen (AID 743225); note: nearly all actives have a fitted effect of over 50% in size
In short: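 VDR-UAS-bla HEK 293T cells were plated and incubated 4 h at 37C, then dosed with compound plus 3 nM (final) 1-alpha,25-dihydroxyvitamin D3 for 16 h. After the 2 h beta-lactamase read, viability in the same wells was read as CellTiter-Glo luminescence after 30 min at room temperature.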

[6] = qHTS assay to identify small molecule agonists of the NFkB signaling pathway - cell viability counter screen (AID 1159515; calls by dose curve; note: series mostly up to about 61 µM; nearly all actives have a fitted effect of over 55% in size)
In short: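 Cells are seeded (2,000 NFkB-bla ME-180 per well), rested overnight, and dosed with DMSO-dissolved compounds for 5 hr at 37 C. Viability is then read by CellTiter-Glo luminescence after 30 min at room temperature.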

[7] = qHTS assay to identify small molecule agonists of the endoplasmic reticulum stress response signaling pathway - cell viability counter screen (AID 1159517; calls by dose curve;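 note: HeLa cells carrying an ER stress response element beta-lactamase reporter; series mostly up to about 61 µM; nearly all actives have a fitted effect of over 50% in size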)
In short: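 Steps: seed 1,500 ESRE-bla HeLa cells per well; incubate overnight at 37 C, 5% CO2; add compounds in DMSO for 5 hr; run FRET substrate 2 hr RT; add CellTiter-Glo, wait 30 min, read luminescence.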

[8] = target: Nuclear receptor ROR-gamma (Homo sapiens) (UniProt P51449); experiment: qHTS assay to identify small molecule antagonists of the retinoid-related orphan receptor gamma (ROR-gamma) signaling pathway (AID 1159521; note: nearly all actives have a fitted effect of over 50% in size; note: potency is the fitted concentration of half-maximal effect)
In short: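 Tet-on ROR-gamma CHO cells with ROR response element-luciferase reporter; compounds added 2 hr before 1 uM doxycycline induction, then 16 hr at 37 C. Antagonism scored as decreased ONE-Glo luminescence.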

[9] = qHTS assay to identify small molecule agonists of the AP-1 signaling pathway - cell viability counter screen (AID 1159525; calls by dose curve; note: nearly all actives have a fitted effect of over 55% in size)
In short: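 Same-well cytotoxicity counter screen of the Tox21 10K library in ME-180 cells. The readout is ATP-dependent luminescence after 5 h compound treatment. Data are normalised to DMSO and tetra n-octyl ammonium bromide controls.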

[10] = qHTS assay to identify small molecule agonists of the AP-1 signaling pathway (AID 1159526; calls by dose curve)
[11] = target: Retinoic acid receptor RXR-alpha (Homo sapiens) (UniProt P19793); experiment: qHTS assay to identify small molecule agonists of the RXR signaling pathway (AID 1159527; calls by dose curve; note: nearly all actives have a fitted effect of over 35% in size; note: potency is the fitted concentration of half-maximal effect)
Sequence of Retinoic acid receptor RXR-alpha (Homo sapiens) (P19793 whole entry, looked up): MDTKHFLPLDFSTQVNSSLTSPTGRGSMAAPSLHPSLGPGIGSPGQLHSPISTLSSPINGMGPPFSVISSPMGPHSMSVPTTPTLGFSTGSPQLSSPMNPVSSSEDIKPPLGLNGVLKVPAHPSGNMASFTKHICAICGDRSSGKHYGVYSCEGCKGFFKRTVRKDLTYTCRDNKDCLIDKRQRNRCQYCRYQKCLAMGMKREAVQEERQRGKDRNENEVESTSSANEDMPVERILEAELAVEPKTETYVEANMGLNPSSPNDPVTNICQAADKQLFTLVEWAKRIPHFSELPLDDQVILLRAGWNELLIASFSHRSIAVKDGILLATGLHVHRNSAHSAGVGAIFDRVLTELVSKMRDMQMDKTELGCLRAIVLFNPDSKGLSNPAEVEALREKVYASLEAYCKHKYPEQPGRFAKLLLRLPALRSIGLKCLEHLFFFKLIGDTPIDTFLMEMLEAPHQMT
In short: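 GeneBLAzer RXR-alpha-UAS-bla HEK 293T cells in 2% charcoal-stripped FBS medium were exposed to compounds for 16 hr at 37 C in agonist mode. Beta-lactamase reporter read as 460/530 nm FRET ratio after 2 hr substrate loading.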

[12] = qHTS assay to identify small molecule antagonists of the peroxisome proliferator-activated receptor delta (PPARd) signaling pathway - cell viability counter screen (AID 743213); note: nearly all actives have a fitted effect of over 50% in size
In short: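 Luminescence from CellTiter-Glo, added after the bla read and incubated 30 min at room temperature, gives viability of HEK293H PPARd-bla cells exposed to compounds for 17 h at 37 C with 300 nM L165041.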

[13] = qHTS assay to identify small molecule agonists of the farnesoid-X-receptor (FXR) signaling pathway - cell viability counter screen (AID 743218); note: nearly all actives have a fitted effect of over 45% in size
In short: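 Cells were seeded, left 5 h at 37 C and 5% CO2, then dosed with compound in DMSO for 16 h. After the beta-lactamase FRET read, CellTiter-Glo was added and luminescence measured 30 min later.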

[14] = qHTS assay to identify small molecule agonists of the vitamin D receptor (VDR) signaling pathway - cell viability counter screen (AID 743224)
In short: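 Cells: VDR-bla, 2,000/well, settled 4 h. Treatment: compounds in DMSO, 16 h, 37C/5% CO2. Readout: CellTiter-Glo luminescence after 30 min RT.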

[15] = target: Peroxisome proliferator-activated receptor delta (Homo sapiens) (UniProt Q03181); experiment: qHTS assay to identify small molecule antagonists of the peroxisome proliferator-activated receptor delta (PPARd) signaling pathway (AID 743215; active = well fitted inhibition curve with a large enough effect in the signal ratio in the repeat runs, not every such curve was filed as active; the % refers to the signal ratio;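 note: cells stimulated with agonist L165041 at 300 nM final during compound exposure; series mostly up to about 62 µM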)
In short: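 Cells: HEK293H with a UAS-driven beta-lactamase reporter responsive to PPARd. Compounds were co-added with L165041 (300 nM, final) and incubated 17 h at 37 C before a 2 h room-temperature FRET substrate step and fluorescence reading.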

[16] = target: Bile acid receptor (Homo sapiens) (UniProt Q96RI1); experiment: qHTS assay to identify small molecule antagonists of the farnesoid-X-receptor (FXR) signaling pathway (AID 743217; active = well fitted inhibition curve with a large enough effect in the signal ratio in the repeat runs, not every such curve was filed as active; the % refers to the signal ratio)
In short: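 Cells carrying a UAS-driven beta-lactamase reporter (GeneBLAzer FXR-UAS-bla HEK 293T) were plated and rested 5 h at 37 °C. Compounds in DMSO were added alongside chenodeoxycholic acid agonist at 50 uM final and left 16 h at 37 °C before FRET substrate readout.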

[17] = target: Vitamin D3 receptor (Homo sapiens) (UniProt P11473); experiment: qHTS assay to identify small molecule agonists of the vitamin D receptor (VDR) signaling pathway (AID 743222; calls by dose curve)
Sequence of Vitamin D3 receptor (Homo sapiens) (P11473 whole entry, looked up): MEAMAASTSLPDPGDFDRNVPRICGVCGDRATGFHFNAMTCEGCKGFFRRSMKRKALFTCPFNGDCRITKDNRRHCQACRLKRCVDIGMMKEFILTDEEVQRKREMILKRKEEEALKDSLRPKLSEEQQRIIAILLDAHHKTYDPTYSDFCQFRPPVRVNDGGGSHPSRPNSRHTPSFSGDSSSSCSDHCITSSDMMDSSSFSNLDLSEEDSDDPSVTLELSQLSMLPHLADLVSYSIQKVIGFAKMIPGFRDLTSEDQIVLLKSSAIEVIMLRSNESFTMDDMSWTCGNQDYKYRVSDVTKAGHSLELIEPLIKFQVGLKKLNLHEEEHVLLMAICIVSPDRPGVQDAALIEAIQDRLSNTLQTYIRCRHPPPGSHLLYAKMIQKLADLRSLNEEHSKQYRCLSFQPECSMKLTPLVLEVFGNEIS
In short: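 Cells carrying a VDR-driven beta-lactamase reporter are seeded at 2,000 per well and rested 4 h. Compounds in DMSO are added for 16 h at 37C, and FRET substrate fluorescence is measured after 2 h at room temperature.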

[18] = target: Vitamin D3 receptor (Homo sapiens) (UniProt P11473); experiment: qHTS assay to identify small molecule antagonists of the vitamin D receptor (VDR) signaling pathway (AID 743223; active = well fitted inhibition curve with a large enough effect in the signal ratio in the repeat runs, not every such curve was filed as active; the % refers to the signal ratio)
In short: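 VDR-bla cells were treated with compound plus 3 nM final 1alpha,25-dihydroxyvitamin D3 for 16 h at 37C. Beta-lactamase reporter read by B/G FRET substrate fluorescence after 2 h at room temperature. qHTS format.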

[19] = qHTS assay to identify small molecule antagonists of the retinoid-related orphan receptor gamma (ROR-gamma) signaling pathway - cell viability counter screen (AID 1159520); note: nearly all actives have a fitted effect of over 50% in size
In short: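 Tet-on ROR gamma CHO cells were given compounds for 2 hr, then doxycycline hyclate at 1 uM final, and incubated 16 hr at 37 C. Viability was measured as ATP content by CellTiter-Glo luminescence.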

Measured: Potency

O=c1c(O)c(-c2ccc(O)cc2O)oc2cc(O)cc(O)c12
not listed: [12] | [13] | [14] | [15] | [16] | [17] | [18] | [19]
inactive: all other assays above

Nc1cc(Cl)c(O)c(Cl)c1
inactive: [1] | [12] | [13] | [4] | [14] | [5] | [6] | [7]
active: [8] 68.6 µM

O=C(/C=C/c1ccccc1)OC/C=C/c1ccccc1
not listed: [11] | [12] | [13] | [19]
inactive: all other assays above

CCC(CC)C(C)CCOC(C)=O (stereo not drawn)
not listed: [2] | [3] | [7] | [13] | [16]
inactive: all other assays above

CC(C)OC(=O)C(O)(CC(=O)O)CC(=O)O
active: [11] 21.9 µM
not listed: [4] | [8] | [15]
inactive: all other assays above

Cc1ccc(C(C)C)cc2c(C)ccc1-2
not listed: [2] | [3] | [15] | [19]
inactive: all other assays above

CC1(C)CC(O)CC(C)(C)N1
not listed: [3] | [7] | [16] | [18]
inactive: all other assays above

CCC(C)(CCC(C)C)C(=O)[O][Sn]([CH3])([CH3])[O]C(=O)C(C)(CC)CCC(C)C (stereo not drawn)
active: [8] 27.3 µM
not listed: [2] | [3] | [11] | [13] | [15] | [16]
inactive: all other assays above
